Experimental data as given in PubChem BioAssay (EPA / NIEHS).
Activity calls are given as the source filed them. Rule for the calls: active = hit-call score of the fitted dose curve at least 0.9, where 1 is the maximum; inactive = score below 0.9.

assay: BSK_3C_Vis: BioMAP Diversity Plus: 3C Assay for Morphology Visualization (AID 2283025); settings: primary human endothelial cells (HUVEC);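 note: fitted both ways so gain or loss versus DMSO counts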
Method: BSK_3C is a cell-based, multiplexed-readout assay that uses umbilical vein endothelium, a human vascular primary cell, with measurements taken at 24 hours after chemical dosing in a 96-well plate.BSK_3C_Vis is an assay component measured in the BSK_3C assay. It measures NA related to cell morphology using light microscopy technology.Data from the assay component BSK_3C_Vis was analyzed into 1 assay endpoint. This assay endpoint, BSK_3C_Vis, was analyzed with bidirectional fitting relative to DMSO as the negative control and baseline of activity. Using a type of morphology reporter, gain or loss-of-signal activity can be used to understand changes in the background control. Furthermore, this assay endpoint can be referred to as a secondary readout, because this assay has produced multiple assay endpoints where this one serves a background control function. To generalize the intended target to other relatable targets, this assay endpoint is annotated to the cell morphology intended target family, where the subfamily is cell conformation.
The levels of cell surface (or secreted, indicated by the prefix "s") biomarker endpoints were measured by ELISA. Overt cytotoxicity to cells in confluent adherent cultures (all systems other than the BT system) was assessed by measuring total protein levels using sulforhodamine B (SRB) staining in parallel cultures at the time of biomarker measurements, indicated as SRB endpoints. For proliferation assays for adherent cell types, individual cell types are cultured at sub-confluence and relative cell numbers quantified by SRB staining at time points optimized for each system (48 h: 3C and CASM3C systems; 72 h: BT and HDF3CGF systems; 96 h: SAg system). SRB was performed by staining cells with 0.1% SRB after fixation with 10% TCA and reading wells at 560 nm.Viability and proliferation of PBMC (T cells) was quantified by Alamar Blue reduction for the SAg and BT systems. For PBMC viability (referred to as PBMC Cytotoxicity within the assay endpoint names), cells were plated (75,000/well in a 96-well plate) and then chemical samples added for 1 h before addition of activators, SEB and TSST-1 (20 ng/mL final concentration each). Cells were incubated for 90 h. Then, Alamar Blue (20 uL/well) (Invitrogen, Cat DAL1100) was added for 6 h, and the plates were read with a fluorescence microplate reader at 546/580 nm (excitation/emission). For PBMC proliferation, cells were plated and activated as above but incubated for only 16 h prior to addition of Alamar Blue. Plates were read after 6 h.

Structure (SMILES)	outcome	AC50
CC(C)=CCC/C(C)=C\CO	inactive	–
CC(C)CCO	inactive	–
CC(C)=CCC/C(C)=C/CO	inactive	–
CC/C(=C\C(=N/O)C(N)=O)C(C)[N+](=O)[O-] (stereo not given)	inactive	–
CC[C@H]1CC[C@H](NCc2cc3c(cc2OC)[C@H]2C[C@H]2C(=O)N3C)[C@H](c2ccccc2)N1	inactive	–
COc1ccc(/C=C/S(=O)(=O)NC(=O)c2ccc(C)cc2Cl)cc1	inactive	–
O=C(NS(=O)(=O)/C=C/c1ccccc1)c1ccc(F)cc1Cl	inactive	–
Cc1ccc(O)cc1	inactive	–
CCNc1ccccc1	inactive	–
Cn1c(=O)c2c(ncn2C)n(C)c1=O	inactive	–
On1ccccc1=S	–	38.4 µM (active)
CCOc1cccc(-n2cc(C(=O)N3CCN(c4cc(C(=O)O)c5ccccc5c4)CC3)nc2-c2ccc(C)cc2)c1	–	38 µM (active)
O=C(O)CCN(C1(C(=O)NO)CCCC1)S(=O)(=O)c1ccc(Oc2ccc(F)cc2)cc1	inactive	–
CCCN(C1CCN(C(=O)C2CCNCC2)CC1)[C@@H]1CCc2ccc(OC)cc2C1	inactive	–
CC(C)CCCCCCOC(=O)c1ccc(C(=O)OCCCCCCC(C)C)c(C(=O)OCCCCCCC(C)C)c1	inactive	–
CC(C)CCCCCCCOC(=O)CCCCC(=O)OCCCCCCCC(C)C	inactive	–
COc1ccc(-n2nc(C(F)F)cc2-c2ccc(S(C)=O)cc2)cc1 (stereo not given)	inactive	–
CNCc1ccc(NC(=O)c2c[nH]c3c2C(=O)CCC3)cc1	inactive	–
COC(=O)CC(=O)OC	inactive	–
O=C(O)c1cccc(N(Cc2cccnc2)c2ccc(OC(F)F)c(OC(F)F)c2)c1	inactive	–

Structure (SMILES)	outcome	AC50
C1=CCCC=CCCC=CCC1	inactive	–
CN(C)c1ccc(N=NS(=O)(=O)O)cc1	inactive	–
O=C(O)c1cccc(Oc2ccccc2)c1	inactive	–
CCn1nc(Cc2ccccc2)cc1C1CCN(C[C@H]2C[C@H](N(C)[C@@H](C(=O)O)C(C)C)C[C@@H]2c2cccc(F)c2)CC1	inactive	–
CC[C@H](C)C(=O)O[C@H]1C[C@@H](C)C=C2C=C[C@H](C)[C@H](CC[C@@H]3C[C@@H](O)CC(=O)O3)[C@H]21	–	28.3 µM (active)
O=C(CCCCCCCCc1cccnc1)N1CCC(C=C(c2ccccc2)c2ccccc2)CC1	–	10.9 µM (active)
CC(=O)c1ccc2c(c1)[C@H](NC(=O)c1ccc(F)cc1)[C@@H](O)C(C)(C)O2	inactive	–
CC(C)c1cccc(C(C)C)c1N1C(=O)c2ccc(O)cc2C1=O	–	5.57 µM (active)
CC(O)CN(CCN(CC(C)O)CC(C)O)CC(C)O (stereo not given)	inactive	–
CCCCC(CC)COC(=O)CCCCCCCCC(=O)OCC(CC)CCCC (stereo not given)	inactive	–
C=CCCCCCCCCC(=O)O	inactive	–
Cn1c(=O)cc(Oc2ccc(F)cc2F)c2cnc(NCC(C)(C)O)nc21	inactive	–
CN(C)c1ccc(Cc2ccc(N(C)C)cc2)cc1	inactive	–
C[C@](N)(Cc1ccc(O)c(O)c1)C(=O)O	inactive	–
CC(C)(O)c1coc(S(=O)(=O)NC(=O)Nc2c3c(cc4c2CCC4)CCC3)c1	inactive	–
CCc1cc(SCc2sc(-c3ccc(C(F)(F)F)cc3)nc2CN2CCN(c3ccc(OC)cc3)CC2)ccc1OCC(=O)O	–	14.5 µM (active)
CC(C)=CCCC(C)=CC=O	inactive	–
Cn1cnc([N+](=O)[O-])c1Sc1ncnc2nc[nH]c12	inactive	–
COC(=O)c1c(Cl)c(Cl)c(C(=O)OC)c(Cl)c1Cl	–	39 µM (active)
CCCCCCc1ccc(O)cc1O	–	39.8 µM (active)
